Source: PubChem (National Center for Advancing Translational Sciences (NCATS))
Hits are enriched below; roughly 7% of the tested compounds scored in any of these assays.
PLK1 PBD block: blocks phosphopeptide binding to human PLK1 polo-box domain. P53350. Potency, µM, without a hit: max response, negative = inhibition, most hits filed as inhibitors. Plk1 PBD binding of FITC phosphopeptide, fluorescence polarization. 360,000 tested, 2.8% active; further: potency means the concentration at half of the fitted maximal effect; series mostly up to about 57 µM; on the % scale 0 is the no-effect control and ±100 the full control effect; nearly all actives have a fitted effect of over 65% in size
GCN5L2 inh: blocks human GCN5L2 histone acetyltransferase; Q92830; GCN5L2 HAT assay, ThioGlo1 CoA-SH fluorescence; Potency, µM (highest dose often 58.9 µM), without a hit: at the top dose activity change, negative = inhibition, usual class: inhibitors; 390,000 tested, 0.21% active; further: potency means the concentration at half of the fitted maximal effect; on the % scale 0 is the no-effect control and ±100 the full control effect
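ThioGlo1-coupled HAT assay: 20nM GCN5L2, 70uM acetyl-CoA, 75uM H3(1-25) peptide, pH 7.5. Fluorescence read at 340/540nm at start and after 20 min at room temperature.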
HP1b chromo inh: blocks HP1-beta chromodomain binding to methylated histone tails; P83916; AlphaScreen HP1-beta / biotin-H3K9me3 peptide binding; Potency, µM (top dose mostly 114 µM), without a hit: at the top dose activity change, negative = inhibition, most hits filed as inhibitors; 390,000 tested, 0.56% active; AID 540317; further: potency means the concentration at half of the fitted maximal effect; nearly all actives have a fitted effect of over 70% in size
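AlphaScreen: HP1-beta (50 nM) preformed 30 min with biotin-H3(1-18)K9me3 peptide (50 nM) in PBS pH 7.4, 0.01% Tween-20. Compound added for 30 min at RT, then streptavidin donor/nickel chelate acceptor beads (10 ug/mL) for 30 min.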
PI5P4K alpha inh: inhibitors of human PI5P4K alpha; max response, %; 330,000 tested, 1.2% active; P48426; AID 652105; PI5P4Kalpha enzyme, ADP-Glo luminescence, 60 min; hits give low values; active means max response of -50% or lower; inconclusive means between -30% and -50%; inactive means -30% or higher; further: value at the top dose of about 77 µM; on the % scale 0 is the no-effect control and ±100 the full control effect
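Single end-point luminescence (ADP-Glo) quantified ADP from PI5P4Kalpha turnover; ATP 5 microM final, 1 h at RT, 0.1% CHAPS and 0.28 mM EGTA in HEPES pH 7.4.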
BAZ2B block: BAZ2B (human) inhibition | Potency, µM (titrated, usually from 114 µM), without a hit: at the highest dose activity change, negative = inhibition, usual class: inhibitors | 360,000 tested, 4.4% active | AID 504333 | AlphaScreen BAZ2B-H3K14Ac peptide displacement; further: potency means the concentration at half of the fitted maximal effect; on the % scale 0 is the no-effect control and ±100 the full control effect; nearly all actives have a fitted effect of over 60% in size
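Complex of BAZ2B and biotin-H3K14Ac (50 nM apiece) forms over 30 min at RT, then faces library compounds up to 110 uM for another 30 min; AlphaScreen beads added, 20 min dark incubation, luminescence read.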
JMJD2A Tudor: blocks the human JMJD2A Tudor domain; O75164; AlphaScreen JMJD2A-Tudor / H3K4me3 peptide binding; Potency, µM (doses to about 114 µM), for the others: top-dose activity change, negative = inhibition, hits mostly inhibitors; 390,000 tested, 4.4% active; AID 504339; further: potency means the concentration at half of the fitted maximal effect; on the % scale 0 is the no-effect control and ±100 the full control effect; nearly all actives have a fitted effect of over 50% in size
An asterisk follows results filed as active; ? = inconclusive; / = no result given; [ ] = remark or other dose. Unless noted, the call rests on the fitted dose curve; in most records, active means well fitted curve in the direction sought with a large enough effect; inconclusive means small, poorly fitted or top-dose-only effect, or another doubt; inactive means no such curve, though single readings can be large; an effect the other way counts as inactive or inconclusive.

SMILES	PLK1 PBD block	GCN5L2 inh	HP1b chromo inh	PI5P4K alpha inh	BAZ2B block	JMJD2A Tudor
C[C@@H]1O[C@@H](Oc2c(-c3cc(O)c(O)c(O)c3)oc3cc(O)cc(O)c3c2=O)[C@H](O)[C@H](O)[C@H]1O	?	0%	?	?	50µM*	32µM*
CCOc1ccc(-n2c(SCC(=O)c3ccccc3)nc3c([nH]c4ccccc43)c2=O)cc1	/	-3%	42%[57 µM]	/	32%	-28%
CN(C)c1cccc(CNC(=O)c2csc([C@@H]3C[C@H](O)[C@@H](CO)O3)n2)c1	-10%	/	/	-2	/	/
Cc1cc2nn(-c3cccc4ccccc34)nc2cc1N	?	-4%	20%	5	?	2%[57.1 µM]
O=C(Nc1ccc2oc(=O)ccc2c1)c1ccc(-c2ccccc2[N+](=O)[O-])o1	4%	-3%	8%	11	-21%	-31%
COc1ccc2c(CNC3CCCC3)c(C(=O)O)n(Cc3ccccc3C)c2c1	/	1%	18%	/	-15%	-16%
CC(C)CC1(C)N=C(c2ccccc2)C(=S)N1 (stereo unspecified)	0%	-5%	24%	-6	-22%	-16%
Cc1cc(C(=O)N/N=C/c2ccc(-c3ccc([N+](=O)[O-])cc3Cl)o2)n[nH]1	?	-18%	20%	-21	79µM*	?
COc1ccc(C(=O)N/C=C/n2cnc3cc(C(F)(F)F)ccc32)cc1	-14%	3%	13%	5	-2%	1%
Cc1[nH]c2ccccc2c1/C=N/Nc1ccc(F)cc1F	/	-4%	/	/	45µM*	/
CCCOC(=S)N/C(=N\S(=O)(=O)c1ccccc1)c1ccccc1	28µM*	-3%	-26%	/	7%	-18%
CCC1=Nc2ccccc2NC2=C1C(=O)CCC2	-20%	-28%	2%	-22	50µM*	-38%
COc1ccc(OCC(O)CN2CCCC2)cc1 (stereo unspecified)	-9%	-24%	-22%	0	?	79µM*
N#CCc1ccc(Oc2ncccn2)cc1	17µM*	-5%	28%	?	0%	-30%
Cc1cccn2c(Nc3ccccc3)c(-c3cccs3)nc12	/	-11%	64%	/	-25%	?
Oc1ccc(C2CNCc3sccc32)cc1O (stereo unspecified)	-10%	-4%	?	-10	15%	50µM*
O=C1NN(c2ccc(Cl)cc2)C(=O)/C1=C\c1ccc(-c2cccc(C(=O)O)c2)o1	24µM*	-27%	45µM*	-69*	56µM*	35µM*
CC(=O)N1CCN(CCS(=O)(=O)c2cc(Cl)ccc2Cl)CC1	3%	-1%	13%	-2	/	-3%
CN1CCN(c2nc(-c3cccnc3)nc3ccccc23)CC1	1%	-1%	8%	/	/	-3%
O=C1[C@H]2CCC=C[C@H]2[C@H](c2cccc(Br)c2)N1Cc1ccccc1	21µM*	-6%	35%	-53*	/	?
CCc1ccc(N(CC(=O)O)S(=O)(=O)c2c(C)noc2C)cc1	30µM*	-4%	23%	3	-5%	-34%
CCOC(=O)c1ccc2c(c1)[C@@H]1C=CC[C@@H]1[C@H](c1cccc(OC)c1OC)N2	/	-18%	11%	/	-9%	-19%
O=[N+]([O-])c1ccc2nc(NCCCO)nc(-c3ccccc3)c2c1	21µM*	-5%	?	-11	-4%	?
O=c1c2ccccc2sn1-c1ccc(S(=O)(=O)N2CCOCC2)cc1	/	/	?	/	/	50µM*
CC(c1ccco1)N(C)c1ncnc2ccc(-c3ccc4c(c3)OCO4)cc12 (stereo unspecified)	/	/	/	/	/	-22%
SMILES	PLK1 PBD block	GCN5L2 inh	HP1b chromo inh	PI5P4K alpha inh	BAZ2B block	JMJD2A Tudor
C[C@H](NC(=O)Cc1ccccc1)C(=O)N1CCC2(CC1)NCCc1[nH]cnc12	27µM*	0%	10%	2	-15%	-26%
CCCN(Cc1nnc(-c2ccccc2Cl)o1)C(=O)COc1ccc(Cl)cc1	3%	3%	42%	-1	1%	-9%
S=C(NCc1ccccn1)NN=Cc1ccccn1	-6%	/	-4%	-14	/	32µM*
CCCCC(=O)Nc1ccc(OCc2cc(=O)n3c(C)csc3n2)cc1	/	-8%	54%	/	4%	-11%
COc1cc(OC)c2ccc(=O)oc2c1C(CC(=O)N1CCCC1)c1ccc(N(C)C)cc1 (stereo unspecified)	3%	-5%	-4%	-6	-30%	?
O=C(Nc1ccc(C(=O)OC2CCCCC2)cc1)c1ccncc1	-21%	-6%	23%	13	-10%	-23%
CN(C)S(=O)(=O)c1cccc(-c2nnc(SCc3cc(Cl)cc4c3OCOC4)n2N)c1	9.5µM*	-2%	?	-6	-27%	40µM*
CN(C)c1ccc(Nc2nc3ccccc3n3nnnc23)cc1	/	-5%	?	/	3.5µM*	7.9µM*
CCc1ccccc1N1CC23C=CC(O2)C(C(=O)O)C3C1=O (stereo unspecified)	27µM*	3%	10%	-15	-5%	22µM*
C/C(=N\OCC(=O)OCC(=O)N(Cc1ccccc1)C(C)(C)C)c1ccc2c(c1)OCO2	0%	-10%	39%	14	-22%	-6%
O=C(O)c1cc(NCc2cc(O)ccc2O)ccc1O	/	-15%	?	/	/	25µM*
COCCNC(=O)C(c1ccco1)N(C(=O)Cn1nnc2ccccc21)c1ccccc1C (stereo unspecified)	-4%	-2%	31%	2	0%	-7%
CC1=C(C(=O)OC2CCCC2)C(c2coc3ccccc3c2=O)C2=C(CC(C)(C)CC2=O)N1 (stereo unspecified)	-7%	-14%	71%	-1	-16%	-10%[11.4 µM]
COc1ccc(OC)c(/C=C/c2[nH]c(=O)[nH]c(=O)c2[N+](=O)[O-])c1	-3%	-12%	?	-77*	-2%	-23%
CC1=C(C#N)C(c2ccc(O)cc2)C2=C(CC(C)(C)CC2=O)N1 (stereo unspecified)	1%	-3%	45%	2	4%	-1%
Cc1cc2oc(C(=O)N(Cc3ccccc3)c3ccccn3)cc(=O)c2cc1Cl	2%	-12%	29%	-15	-14%	-17%
COc1cccc(/C=N/N2CCOCC2)c1O	-12%	1%	27%	-15	-4%	-17%
Cc1ccc(S(=O)(=O)N2CCN(C(C)CC(=O)O)CC2)cc1 (stereo unspecified)	4%	-2%	?	3	50µM*	5.6µM*
CCOC(Cn1c(SCc2cc(C(C)=O)ccc2OC)nc2ccccc2c1=O)OCC	-10%	-1%	29%	5	2%	1%
CSc1nc2ncnc(N)c2[nH]1	-11%	-4%	7%	-8	-27%	79µM*
Cc1ccccc1OCC(=O)OCc1cc(=O)n2nc(C3CCCCC3)sc2n1	/	1%	36%	/	-2%	-8%
Nc1cccc(-c2nc3ccc(C(=O)c4ccccc4)cc3[nH]2)c1	-8%	-7%	-11%	-3	50µM*	?
Cc1cccn2c(Nc3ccc4c(c3)OCCO4)c(-c3ccc(Br)o3)nc12	/	-23%	?	/	11µM*	22µM*
